In the supplement of paper PMC11417369:
Whole data set: some 25,000 sequences, median “ln(normalized median fluorescence intensity)” near 9.7, cut for the highest 2% near 11. The list comes from a sample in which the highest values are over-represented; it also holds similar and randomly drawn sequences.

Test system: PfAP2-HC AP2 domain (GST-tagged)
Experiment: gcPBM binding intensity (ln(normalized median fluorescence intensity)); higher = stronger DNA binding
Outline: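 The binding buffer was 1× PBS containing 1% milk, 0.2 mg/ml BSA, 0.5% salmon testes DNA and 0.03% Triton X-100. In it, GST-tagged P. falciparum DNA-binding domains expressed in E. coli were applied for 1 h to an Agilent 4 × 180k array of primer-extended double-stranded 36-bp intergenic genomic probes plus negative controls. Binding intensity, read with Alexa488 anti-GST antibody and a 488 nm scan, is the highest Masliner-normalised natural-log median intensity across replicate spots of either probe orientation.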

Sequence | gcPBM binding intensity (ln)
TGGCAAAATAGGCACACACACATATACATATATATT [CACACA_site1059] | 10.3
ATATAATTATAAAATAAACACACATATATATTTATA [CACACA_site8039] | 9.91
AAAAAAAAGAAAAACACACACATATATATATAGAAT [CACACA_site1006] | 11.3
GTCATATATAATTGTTGTACATTTTTATAATTATGT [XGTACX_site8091] | 9.83
TTTTTATTTGGTTGTGTACACATATATATATATATA [CACACA_site5844] | 9.84
TATATATATTTATGCACACAAAATATATTATATAAT [CACACA_site5955] | 9.67
AGTATACTCGGACACACACACACATATATATATATA [CACACA_site5031] | 11.7
TACACCCACCAACACACACACACACTAATAAAAAAA [CACACA_site8060] | 11.3
TATTTAAAATAATGTGCAAAAGAATAAATAAATAAA [TGCATGCA_negctrl_site194] | 9.74
CGTAGCCGCACTAACACACACAAATATACGCAATCA [CACACA_site2898] | 10.1
TCATTTTACAGATGTGCATGTGAATCAATCTATTTA [TGCATGCA_site787] | 9.56
ATATACATTAAATGAACACACATAAATAAATTACAT [CACACA_site2852] | 9.89
AAAGAAAAAAAAAACACACACACACCCATTCAATAT [CACACA_site38] | 11.4
TATATATATATATGTAGTACTCAATATTGTAGATTA [XGTACX_site3856] | 9.64
AAGTAAAAAAATAGCACACACACAAAAACACCCACA [CACACA_site1291] | 10.8
GTATTATATTTTAATACACACCCAAATATTAAAAAG [CACACA_site8968] | 9.77
AATGGAAAAATAGGCACACACACATAAATACAGATA [CACACA_site4844] | 11.2
AGCTCTATATTTTACACATGCGATTTGGATATATAT [TGCATGCA_site105] | 9.84
TAGAAAAAATAAAATAGTACACATCCAAAAAAAAAA [XGTACX_site7829] | 9.71
GTTTACATTTTAAGAAGTACAAAATTTATGGTTAAA [XGTACX_site450] | 9.42
AAAAAAAACAGACACACACACATACAAAATATATAT [CACACA_site1449] | 10.7
CAATATAAAAGACACACACACAAACATATATTTATA [CACACA_site7697] | 11.3

Sequence | gcPBM binding intensity (ln)
ACGATGAATATGTAAAGTACGCAAATGTAACAATAT [XGTACX_site728] | 9.91
CACACCCACAGACACACACACACATATATATATATA [CACACA_site363] | 10.8
TGCACAAAATTATGCACACACCTAAAATTAATTTTT [CACACA_site5596] | 9.8
TATATATATATATAAACACACATAAATATAAATATA [CACACA_site1121] | 9.88
TATTAATTTTTTTTTTTTTTTTTTTTTTTTTTTTTT [CACACA_negctrl_site1329] | 9.26
TTTCTTTTTTTTTTTTTTTCTTTTTTTTTTTTTTTC [CACACA_negctrl_site1025] | 9.2
ATATATGGGTAGTATACACACTGTATATTTAGGAAT [CACACA_site7357] | 9.91
CAATCAAATAGACACACACACACCTAAACATAAAAG [CACACA_site7322] | 11.1
TAAACACCCATATAAACACACATACATACATACATA [CACACA_site5383] | 10.4
ACACAAAAATAGTTTTTTATATTGTTAACCTTATAT [XGTACX_negctrl_site123] | 9.71
AAAAAAAAAAGAACCCGTACATAAATAATATATATA [XGTACX_site164] | 9.73
CTATATGTTAAATTCTCACACATTATTACAATTTAA [CACACA_site5979] | 9.67
TATAGATACAGATACACACACACACCGACATATATA [CACACA_site5832] | 10.7
AATAAAAAAGAATATACACACATAAATATAAAATAT [CACACA_site683] | 10
CGAAGGTTTGGCCATGCATGTTATAAGAATATATGT [TGCATGCA_site441] | 9.51
ACTTGTAAGAAACACACACACACACCCATATATATA [CACACA_site796] | 11.5
AATACAGACAGACACACACACAAAATAAAATACAAA [CACACA_site245] | 10.5
TTGGATTTTCCATAATGTACACATAAAAGTGTTACA [XGTACX_site4544] | 9.4
ATAGTATACGGACACACACACACACCGATATATATA [CACACA_site5032] | 11.2
TTTGGTTATATTTAAAAAAGACTAATGAAAATTAAA [XGTACX_negctrl_site526] | 9.35
TATAAAAATAAGCACACACACAAATATAGATTTATT [CACACA_site6558] | 11.3
TATGGAATAAATTTATCCATACATCTTATAACATAT [XGTACX_negctrl_site500] | 9.63

Sequence | gcPBM binding intensity (ln)
ACATAAATTTAATACACACACAAAGAAAAAAAAAAA [CACACA_site4088] | 10.9
TACAGATACAGATACACACACACACCGAAATAAATA [CACACA_site4865] | 11
TATTTATATGGACACACACACATATAAATAAATAAA [CACACA_site6346] | 10.2
AAAAATAAAATATATACATGCATATACATATTATAT [TGCATGCA_site668] | 9.65
AGCATATTATCATATTGTACATATTATAATATATAT [XGTACX_site3907] | 9.69
TCTTTTTTTTTACATACTTTTTTCCTTTTTTTTTTA [CACACA_negctrl_site1429] | 9.71
AAAAATTTTTTTTCATTTGTTTTTATTCCGTAAAAA [CACACA_negctrl_site1217] | 9.17
TGGGAGCACAGACACACACACACACCGATATATATA [CACACA_site8001] | 11.3
TCAAAAATAAAGATCACACATATATATATATATATA [CACACA_site4381] | 9.73
AAAGGATATGGACACACACACACATATATATATATA [CACACA_site8686] | 10.6
AATATAAAAATGCACACACACAAAAAAAAAAAAAAA [CACACA_site6546] | 10.9
ATATTTACCATTGTATGTACATATATAAAATATATC [XGTACX_site3237] | 9.69
TTTTAATTAGTACAAACACACATATACACCCAAAAA [CACACA_site5422] | 10
AACTTGTATTTATACACACACACACTGTCTTTTTTT [CACACA_site7009] | 10.5
CAGATAGACTTATATGCATGCATTCACCTGCCAACA [TGCATGCA_site158] | 9.66
TCCTTATTACTTTTTTAAGTCGTAATGAAAGAAAAA [CACACA_negctrl_site1497] | 9.15
GAAATATTTAGACACACACACAAACATATAAATATA [CACACA_site6980] | 11.1
AAAAAACAGACATACACACACACACGGATATTTATA [CACACA_site7570] | 11.4
AATAGTAAAAGATATACACACACCAAAAAATAGAAT [CACACA_site2289] | 11.6
GGACTTTATAAAAATGGTACACGCAATTCTATAATC [XGTACX_site6515] | 9.61
AAAATACACGCATACACACACACACCGACACATATA [CACACA_site4523] | 10.7
ATAAATAAAAAACACACACACACACCCAAAAAAAAA [CACACA_site2624] | 10.7

Sequence | gcPBM binding intensity (ln)
TTTAATTCTTATATTTGTACAGATTCATAATTAAAT [XGTACX_site7465] | 9.41
ATAAACAATTAACAAACATGCAAATTTTAAATGTGT [TGCATGCA_site919] | 9.68
AATTTTTTTTAATGATGTACTTTTTGAAAATAAACT [XGTACX_site4221] | 9.31
AAAAAAAAAAAACACACACACATATATATATATATA [CACACA_site732] | 11.1
TAACTTAAATAATACATACACACATGTACATACAGA [CACACA_site1594] | 10.2
GTATGAAATTATAATAGTACATATAAATAAAAAAAA [XGTACX_site8955] | 9.85
TAATAATCCACAAGCACACACACACCCATATATATA [CACACA_site1267] | 10.8
ATTAAATCTATATATACACACATGTTTGGTATATTC [CACACA_site2657] | 9.87
TAATAGAATATGATGGTGCAGCAGTCTTATTTTTCA | 9.61
TATATAAATAAACACACACACACCTTATAATTATTA [CACACA_site9345] | 10.5
AAAGAAAAAAAAAACACACACACACGCATTCAATAT [CACACA_site6169] | 10.7
AATTATATATTATAATGTACATATATATAACTATAC [XGTACX_site1865] | 9.67
TATACAATATAAAATACACACGCACCCAAAAAAAAA [CACACA_site9174] | 10.3
AGTATACATATATATACACACACATATATATATATA [CACACA_site7883] | 9.87
TACATACATACATACACACACACATATATATACATA [CACACA_site853] | 11
AATATTTAATTCAACACACATACATATTTATTAAAA [CACACA_site2342] | 9.99
TATTTTTTGAAAAGTTCACACATCCAACTCGAGTTG [CACACA_site4412] | 9.62
ATTACATACACGCGCACACACAAAAAAAAAAAAAAA [CACACA_site1334] | 9.98
ATATTAATTATAACTTGTACGTAAAAGGAAAACAAT [XGTACX_site3269] | 9.76
TAAAACATAAGAGACACACACACATATATATATATA [CACACA_site3643] | 10.9
ATATATATATATATGTGTACATATAAGATAGAAGAA [XGTACX_site3198] | 10.2
GACACAAAAAAATAATAATAATAATAATAATAAATA [XGTACX_negctrl_site145] | 9.75
